Screens as filed in PubChem.
EPAC2 agonist = EPAC2 (human) agonism; Potency, µM (titrated, usually from 154 µM), without a hit: top-dose activation, hits mostly activators; EPAC2 activation, biochemical qHTS; response scale: 100% = 6.5 mM cAMP response; Q8WZA2; hit rate 0.079% among 360,000; further: nearly all actives have a fitted effect of over 50% in size
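Readout is BODIPY fluorescence (480 nm excitation, 540 nm emission), which falls as labeled GDP is exchanged off Rap1B. EPAC2 at 100 nM acted on 250 nM RAP1B-BODIPY-GDP with 50 uM GDP present.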
USP1 inh = blocks the human USP1/UAF1 deubiquitinase complex; O94782; recombinant USP1/UAF1, Ub-Rhodamine cleavage fluorescence; Potency, µM (titrated, usually from 57.1 µM), for inactives: at the highest dose activity change, negative = inhibition, hits mostly inhibitors; hit rate 0.23% among 390,000; further: on the % scale 0 is the no-effect control and ±100 the full control effect; nearly all actives have a fitted effect of over 60% in size
Target sequence (O94782 whole entry, looked up): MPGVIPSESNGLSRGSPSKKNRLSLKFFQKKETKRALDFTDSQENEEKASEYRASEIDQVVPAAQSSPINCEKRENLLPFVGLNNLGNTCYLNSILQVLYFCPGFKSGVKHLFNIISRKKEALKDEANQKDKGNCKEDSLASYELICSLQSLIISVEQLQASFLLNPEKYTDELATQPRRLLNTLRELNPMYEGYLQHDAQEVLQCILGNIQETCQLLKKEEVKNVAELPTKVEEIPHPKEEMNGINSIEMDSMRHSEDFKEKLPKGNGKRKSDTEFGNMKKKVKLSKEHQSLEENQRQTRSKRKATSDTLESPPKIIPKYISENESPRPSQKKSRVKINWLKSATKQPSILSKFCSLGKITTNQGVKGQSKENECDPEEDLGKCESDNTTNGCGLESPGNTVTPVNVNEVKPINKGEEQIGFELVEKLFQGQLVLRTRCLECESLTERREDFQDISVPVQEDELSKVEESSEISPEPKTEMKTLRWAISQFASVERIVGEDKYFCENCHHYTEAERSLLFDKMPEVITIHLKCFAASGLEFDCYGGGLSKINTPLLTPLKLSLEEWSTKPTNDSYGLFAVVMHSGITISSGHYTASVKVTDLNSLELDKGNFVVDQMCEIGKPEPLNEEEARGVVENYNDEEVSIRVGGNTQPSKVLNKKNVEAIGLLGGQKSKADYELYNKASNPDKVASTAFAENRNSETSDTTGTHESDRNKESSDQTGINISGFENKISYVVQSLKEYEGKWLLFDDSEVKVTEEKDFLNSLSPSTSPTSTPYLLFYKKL
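1 nM enzyme complex + cpd, 15 min RT; start with Ub-Rho 150nM final; kinetic fluorescence ex 480/em 540, 6 reads q60 s. Buffer 50mM HEPES pH 7.8, 0.5mM EDTA, 0.1 mg/ml BSA, 1mM TCEP, 0.01% Tween-20.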
EPAC1 agonist = activates human EPAC1 exchange factor. O95398. EPAC1 agonist qHTS, biochemical assay; response scale: 100% = response to 6.5 mM cAMP. Potency, µM (top dose mostly 154 µM), for the others: top-dose activation, hits mostly activators. hit rate 0.073% among 360,000; further: nearly all actives have a fitted effect of over 60% in size
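Compounds were pinned as a concentration titration into mixtures of EPAC1 (100 nM), BODIPY-GDP-loaded Rap1B (250 nM) and GDP (50 uM). After 5 min at room temperature, fluorescence was followed for 30 min; activity was scaled to 6.5 mM cAMP.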
EPAC1 antag = antagonists of human EPAC1 | Potency, µM (doses to about 115 µM), without a hit: top-dose activity change, negative = inhibition, most hits filed as inhibitors | hit rate 0.14% among 360,000 | O95398 | AID 720709 | EPAC1 GEF assay, Rap1b-BODIPY-GDP exchange fluorescence;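 further: plate controls were vehicle for no effect and positive control for full effect; nearly all actives have a fitted effect of over 50% in size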
EPAC2 antagonist = antagonists of human EPAC2 | Q8WZA2 | Potency, µM (doses to about 114 µM), for the others: at the highest dose activity, negative = inhibition, usual class: inhibitors | AID 720708 | hit rate 0.18% among 360,000 | EPAC2 GEF exchange of Rap1B-BODIPY-GDP, fluorescence; further: on the % scale 0 is the no-effect control and ±100 the full control effect; nearly all actives have a fitted effect of over 45% in size
* marks the source's active call; other numbers are inactive results; i = inactive; ? = inconclusive; . = not tested or not shown; [ ] = another dose, or the depositor's remark. The list is not random: actives were taken first. Their share in the collection is about 0.49%. The call rests on the fitted dose curve; in most records, active means well fitted curve in the direction sought with a large enough effect; inconclusive means small, poorly fitted or top-dose-only effect, or another doubt; inactive means no such curve, though single readings can be large; an effect the other way counts as inactive or inconclusive. Potency means the concentration at half of the fitted maximal effect.

SMILES	EPAC2 agonist	USP1 inh	EPAC1 agonist	EPAC1 antag	EPAC2 antagonist
CCCCCCc1cc2cc(-c3nnc(-c4ccccc4OC)o3)c(=O)oc2cc1O	-22.4%	14.1µM*	?	87.0%	235.5%
N#C/C(=C\c1ccc[nH]1)C(=O)Nc1ccccc1Cl	6.6%	-21.4%	-15.2%	-18.6%	13.8%
CC(NC(=O)c1cc(S(=O)(=O)N2CCOCC2)ccc1N1CCCC1)c1ccc(Cl)c(Cl)c1 (stereo not drawn)	6.4%	-22.9%	56.2µM*	7.4%	14.5%
CC(=O)C1=C(c2ccc(C)cc2)N(C(C)=O)n2c(nnc2-c2ccccc2)S1	.	-8.6%	.	.	.
NC(=S)N/N=C/c1cccc(O)c1O	4.4%	-11.9%	1.6%	-21.1%	1.3%
Cc1cccc(NC(=O)Cn2nnc(C(=O)NCc3cccs3)c2N)c1	.	-22.8%	.	.	.
O=C(Nc1ccccc1N1CCOCC1)c1cccc2c(Br)cccc12	-2.0%	-18.2%	-4.7%	-10.1%	14.1µM*
CCc1ccc(N=C2NC(=O)/C(=C/c3cc(Br)c(OCC(=O)O)c(OC)c3)S2)cc1	-4.9%	-18.3%	?	?	-6.4%
O=C(O)Cc1ccc(NC2(c3ccccc3)C(=O)c3ccccc3C2=O)cc1	.	-20.0%	.	.	.
Cc1ccc2scc(N3CCN(c4ccccc4)CC3)c(=O)c2c1	.	-16.7%	.	.	.
CCc1cc[n+](C2=C([O-])c3ccccc3C(=O)/C2=N\S(=O)(=O)c2cccs2)cc1	-4.8%	17.8µM*	-5.0%	?	-1.3%
CCN1CCc2c(sc(NC(=O)c3ccc(S(=O)(=O)N4CCCCCC4)cc3)c2C(=O)NC)C1	-125.1%	-18.9%	112µM*	-25.5%	161.1%
O=C(Nc1ccc2nc(-c3ccco3)c(-c3ccco3)nc2c1)NC1CC1	5.5%	?	1.0%	50.1µM*	13.0%
Cc1cc(C(=O)Nc2ccon2)c(C)o1	2.8%	-4.8%	-7.5%	50.1µM*	8.4%
COC(=O)c1ccc(-n2c(C)cc(C(=O)CCl)c2C)cc1	12.0%	-16.5%	2.7%	-27.0%	35.5µM*
CCOC(=O)c1c(-c2ccc(Cl)cc2)csc1NC(=O)CNCc1ccco1	14.5%	-20.6%	-2.6%	2.9%	-8.9%
O=c1ccc2[n+]([O-])c3ccc(O)cc3oc-2c1	2.4%	-21.2%	8.7%	-6.7%	1.1%
COc1ccccc1NC(=O)Cn1c(=O)n(CCC(=O)NCC2CCCO2)c(=O)c2cc(OC)c(OC)cc21 (stereo not drawn)	.	2.0%	.	.	.
CCCSc1nc(-c2ccccc2)[nH]c1S(=O)(=O)c1ccc(C)cc1	.	-12.4%	.	.	.
COc1ccccc1N1CCN(C(=O)c2ccc(S(=O)(=O)N3CCCC3)cc2)CC1	7.94µM*	-15.1%	-5.4%	1.0%	6.8%
O=C1C=C(Nc2ccccc2C(=O)O)c2ccccc2C1=O	-0.9%	7.94µM*	-7.6%	-11.4%	?
Cc1cccc(OCC(=O)Nc2ccccc2N2CCCCC2)c1C	10.7%	-23.6%	-4.4%	-0.7%	-1.5%
CCOc1ccc(NC(=NCc2ccc3c(c2)OCO3)SC2CC(=O)N(c3ccc(C(=O)O)cc3)C2=O)cc1 (stereo not drawn)	1.4%	-1.6%	?	28.2µM*	-14.6%
COc1ccc(-c2noc(-c3ccc(N4CCC(C)CC4)c([N+](=O)[O-])c3)n2)cc1OC	.	-9.2%	.	.	.
O=c1oc2c(O)cccc2cc1-c1nc2ccccc2[nH]1	35.3%	33.1%	22.0%	?	14.4%
SMILES	EPAC2 agonist	USP1 inh	EPAC1 agonist	EPAC1 antag	EPAC2 antagonist
O=c1[nH]c2ccccc2nc1/C=C(\O)c1cccs1	?	15.8µM*	100µM*	15.7%	26.3%
CN(C)c1ccc(/C=C/c2nc3ccccc3c(=O)n2-c2ccc(C(=O)O)cc2)cc1	-29.1%	?	63.1µM*	164.2%	-9.5%
O=C1C(=Cc2ccccc2Cl)CCc2ccccc21	3.3%	.	-4.0%	?	35.5µM*
CCOc1cc(/C=C2/SC(=S)NC2=O)ccc1OC(=O)c1ccco1	3.0%	-23.1%	3.1%	35.5µM*	35.5µM*
CNC(=O)c1c(NC(=O)c2ccc(S(=O)(=O)N3CCCCC3)cc2)sc2c1CCC2	.	-15.8%	.	.	.
COc1cc(CNC(C)c2ccccc2)cc(Br)c1OCc1ccccc1 (stereo not drawn)	17.8%	-16.0%	6.1%	-13.1%	-4.7%
Cc1ccc2c(c1)c1c3n2CCN(C(=O)CN2CCN(C)CC2)C3CCC1 (stereo not drawn)	7.0%	2.4%	-2.9%	8.5%	0.6%
CN1CCc2nc3sc(C(=O)C45CC6CC(CC(C6)C4)C5)c(N)c3cc2C1	?	?	11.8%	-19.3%	50.1µM*
CCN(CC)C1=CC2=CC(=C(C#N)C#N)CCC2CC1 (stereo not drawn)	100µM*	i[2.29 µM]	?	226.4%	i
CC1CN(C(=O)CCC(=O)NCc2ccccc2)c2ccccc2S1 (stereo not drawn)	14.2%	-24.5%	-0.2%	9.7%	50.1µM*
CCOc1ccccc1NC(=O)CSc1nc2nc(-c3cccs3)cc(C(F)(F)F)c2c(=O)[nH]1	-6.4%	-5.3%	-12.4%	-13.6%	4.2%
Cc1nc2ccccc2c(=O)n1/N=C/c1ccccc1O	-2.5%	-27.6%	9.8%	79.4µM*	-0.5%
COc1ccc(NC(=O)CN2CCN(Cc3ccc(F)cc3)S2(=O)=O)cc1Cl	.	-6.6%	.	.	.
Cc1c(Cl)cccc1NS(=O)(=O)c1ccc2c(c1)C1C=CCC1C(c1ccc(C(=O)O)cc1)N2 (stereo not drawn)	-4.3%	?	-7.1%	56.2µM*	-17.2%
CCCCN(C)C1=CC2=CC(=C(C#N)C#N)CCC2CC1 (stereo not drawn)	40.7%	i[2.29 µM]	?	i	116.5%
COc1ccc2ccccc2c1C(O)c1nccn1C (stereo not drawn)	100µM*	?	63.1µM*	58.6%	72.0%
CCCN1C(=O)S/C(=C/c2ccc(N3CCOCC3)o2)C1=O	112µM*	28.2µM*	79.4µM*	42.2%	22.1%
CC1CCN(c2ccc3c(c2)S(=O)(=O)c2cccc(C(=O)NCc4cccc(F)c4)c2C3=O)CC1	-4.0%	?	100µM*	62.1%	i
O=C1c2ccccc2C(O)N1Cc1ccco1 (stereo not drawn)	1.2%	-7.3%	2.3%	3.0%	2.6%
O=C(c1ccccc1)[C@@H]1[C@@H](C(=O)c2ccc(F)cc2)[C@@]2(C(=O)Nc3ccccc32)[C@H]2c3ccccc3C=CN12	0.6%	28.2µM*	7.4%	-3.8%	-12.2%
C=CCN1C(=O)/C(=C/c2ccc(OCC(=O)O)cc2)S/C1=N/c1nccs1	-26.4%	-6.4%	-9.2%	6.3%	50.1µM*
N#Cc1c(N2CCCC2)nc(N)c2c(N)nc(N3CCCC3)cc12	?	0.316µM*	0.7%	?	?
Cn1c(-c2ccccc2)c(Sc2ccccc2)c2cc(-c3ccc4cc[nH]c4c3)ccc21	0.9%	.	2.6%	3.7%	7.5%
CC(C)C1N=C2c3ccccc3N=C(SCC(=O)NCc3ccccc3Cl)N2C1=O (stereo not drawn)	.	-14.2%	.	.	.
CN(N=Nc1cccc([N+](=O)[O-])c1)c1ccccc1	3.8%	-18.8%	26.7%	-5.3%	-14.4%
COc1cc(/C=C/[N+](=O)[O-])ccc1OCc1cccc(C(=O)O)c1	17.8%	-5.9%	8.3%	?	22.4µM*
COc1ccc2nc(N3CCCCC3)c(C#N)cc2c1	18.2%	-4.3%	14.9%	-6.8%	-27.7%
